Here are results for 54 compounds from article PMC4336329 (PLoS ONE, 2015).

The whole screen tested about 310,000 compounds, of which about 14,000 (4.5%) showed an effect of 50% or more. The effect is printed as a negative number. The full list was thinned out, with strong results kept by preference.
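Note: peak tail current of the secondary pulse compared with the same well before compound.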

For the assay, the target named is human ether-à-go-go-related gene (hERG) potassium channel (human, UniProt Q12809). The experiment in a line: primary screen, population patch clamp on CHO cells stably expressing hERG; higher = less effect of the substance.
human ether-à-go-go-related gene (hERG) potassium channel, sequence (Q12809 whole entry, looked up): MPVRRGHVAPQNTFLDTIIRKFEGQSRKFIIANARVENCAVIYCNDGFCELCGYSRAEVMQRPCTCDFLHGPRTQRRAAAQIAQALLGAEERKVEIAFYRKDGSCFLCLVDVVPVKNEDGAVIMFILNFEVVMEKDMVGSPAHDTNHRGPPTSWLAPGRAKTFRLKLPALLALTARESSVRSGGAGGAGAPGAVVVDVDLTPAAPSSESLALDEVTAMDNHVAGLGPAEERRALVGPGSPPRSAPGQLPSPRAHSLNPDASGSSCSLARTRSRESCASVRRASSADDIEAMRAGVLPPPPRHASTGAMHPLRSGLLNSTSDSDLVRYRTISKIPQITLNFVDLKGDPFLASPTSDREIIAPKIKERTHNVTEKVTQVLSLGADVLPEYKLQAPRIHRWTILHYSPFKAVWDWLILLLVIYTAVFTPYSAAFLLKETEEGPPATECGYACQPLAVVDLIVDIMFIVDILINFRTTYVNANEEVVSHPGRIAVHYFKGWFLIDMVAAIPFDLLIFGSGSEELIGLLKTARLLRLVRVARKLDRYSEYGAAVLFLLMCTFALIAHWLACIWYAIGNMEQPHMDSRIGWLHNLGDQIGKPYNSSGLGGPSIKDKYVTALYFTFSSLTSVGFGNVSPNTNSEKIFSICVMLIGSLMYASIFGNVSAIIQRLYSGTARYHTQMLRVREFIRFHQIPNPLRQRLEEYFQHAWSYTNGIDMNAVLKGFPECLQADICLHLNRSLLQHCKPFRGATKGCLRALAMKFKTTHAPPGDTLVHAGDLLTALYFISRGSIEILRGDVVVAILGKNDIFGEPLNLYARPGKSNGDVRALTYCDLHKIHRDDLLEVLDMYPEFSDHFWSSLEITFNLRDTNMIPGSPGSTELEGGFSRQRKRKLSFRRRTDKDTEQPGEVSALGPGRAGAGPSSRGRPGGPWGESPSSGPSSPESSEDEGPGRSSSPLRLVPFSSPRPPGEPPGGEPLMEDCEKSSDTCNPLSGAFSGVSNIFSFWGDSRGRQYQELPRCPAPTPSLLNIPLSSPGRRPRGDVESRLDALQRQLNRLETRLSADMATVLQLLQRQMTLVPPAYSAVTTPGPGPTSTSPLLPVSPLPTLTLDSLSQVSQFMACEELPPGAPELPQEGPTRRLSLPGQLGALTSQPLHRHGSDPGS
As for `CN=C1C=C/C(=N/N=c2\ccn(O)cc2C)C=C1C`, the “hERG current change (%, negative = inhibition) at 10uM” value was -32.6%.

Turning to `Cc1cc(C)n(CC(=O)NNC(=O)C2CC(=O)N(Cc3ccccc3Cl)C2)n1` (stereo not drawn), the “hERG current change (%, negative = inhibition) at 10uM” value is 1.16%.

`COc1ccc(N2CCN(S(=O)(=O)c3c(C)nc4sccn4c3=O)CC2)cc1`: the “hERG current change (%, negative = inhibition) at 10uM” value is listed as -9.86%.

Consider `Cc1cc(-c2ccco2)n2c(nc3ccccc32)c1C#N`, for which the “hERG current change (%, negative = inhibition) at 10uM” value turned out to be -25.9%.

Regarding `CCC(=O)NCCCc1nc(-c2ccccc2)no1`, the “hERG current change (%, negative = inhibition) at 10uM” value is reported as 5.95%.

On to `CC(=O)Nc1ccc(S(=O)(=O)N2CCN(c3cc(C)nc4ccccc34)CC2)cc1`, for which the “hERG current change (%, negative = inhibition) at 10uM” value is listed as -88.5%.

Turning to `OCC1(Cc2ccccc2)CCCN(Cc2ccn[nH]2)C1` (stereo not drawn), the “hERG current change (%, negative = inhibition) at 10uM” value is listed as -11.8%.

Regarding `COc1cc(OC)cc(C(=O)NC(C)c2cnn(-c3ccccc3C)c2C)c1` (stereo not drawn), the “hERG current change (%, negative = inhibition) at 10uM” value is listed as -1.48%.

In the case of `O=C(Nc1ccc(F)cc1)C1CCN(S(=O)(=O)c2cccs2)CC1`, the “hERG current change (%, negative = inhibition) at 10uM” value is recorded as -24.4%.

In the case of `O=C(NCc1ccccc1)N1CCC(CO)(Cc2cccc(F)c2)CC1`, the “hERG current change (%, negative = inhibition) at 10uM” value was -12.8%.

On to `O=C1CCN(CCc2ccccc2)CCN1[C@H](CSc1ccc(Br)cc1)c1ccccc1`, for which the “hERG current change (%, negative = inhibition) at 10uM” value is given as -66.2%.

With `O=S(=O)(Cc1ccccc1Cl)NCc1ccccc1`, the “hERG current change (%, negative = inhibition) at 10uM” value was determined as 7.02%.

Take `Cc1nc(NC(=O)c2cccnc2Cl)sc1C`: the “hERG current change (%, negative = inhibition) at 10uM” value turned out to be 4.14%.

In the case of `O=C(Cn1c(-c2ccccc2)noc1=O)Nc1ccc(N2CCCCCC2)cc1`, the “hERG current change (%, negative = inhibition) at 10uM” value is reported as 6.95%.

As to `CCc1nn2c(=O)cc(CSCC(=O)Nc3ccccc3F)nc2s1`, the “hERG current change (%, negative = inhibition) at 10uM” value worked out at 11.3%.

In the case of `Cc1ccc(NC(=O)CCC(=O)N2CCOCC2)nc1`, the “hERG current change (%, negative = inhibition) at 10uM” value was 13%.

With `Clc1ccc(CNC2CCN(Cc3ccccc3)CC2)cc1`, the “hERG current change (%, negative = inhibition) at 10uM” value is reported as -72.7%.

Regarding `COc1ccc(CNC(=O)CN2CCC(C(=O)c3ccc(OC)cc3)CC2)cc1`, the “hERG current change (%, negative = inhibition) at 10uM” value is listed as -58%.

As to `C[C@]12CCC3C(CC[C@H]4CC(O)CC[C@]34C)C1CC/C2=N/O` (stereo partly drawn), the “hERG current change (%, negative = inhibition) at 10uM” value was found to be 13.3%.

In the case of `CCN1C[C@]2(C)CC[C@H](OC)[C@]34C2[C@H](OC(C)=O)[C@@]2(OCO[C@@]25C[C@H](OC)[C@H]2C[C@]3(O)C5[C@H]2OC)[C@@H]14`, the “hERG current change (%, negative = inhibition) at 10uM” value worked out at 39.8%.

In the case of `COc1ccc2oc(C(=O)OCC(=O)N3CCC(C)CC3)c(C)c2c1`, the “hERG current change (%, negative = inhibition) at 10uM” value is listed as -0.112%.

As for `COC(=O)c1cc(=O)n(Cc2cccs2)c(=Nc2ccccc2)s1`, the “hERG current change (%, negative = inhibition) at 10uM” value is listed as -0.229%.

Regarding `COc1ccc(-n2c(SCC(=O)Nc3nc(C)cs3)nnc2-c2ccoc2C)cc1`, the “hERG current change (%, negative = inhibition) at 10uM” value is listed as -81%.

As to `Cc1ccc(-n2c(SCC(=O)O)nc3c(sc(=S)n3-c3ccc(C)c(C)c3)c2=O)cc1`, the “hERG current change (%, negative = inhibition) at 10uM” value is listed as 14%.

`CC(C)CN(CCNC(=O)CN1N=C(c2ccc(Cl)cc2)CCC1=O)CC(C)C`: the “hERG current change (%, negative = inhibition) at 10uM” value was -42.4%.

Consider `CCCn1c(SCC(=O)Nc2nccs2)nnc1-c1cccnc1`, for which the “hERG current change (%, negative = inhibition) at 10uM” value was -0.265%.

Regarding `FC(F)(F)c1nc(N2CCCC2)ncc1-c1nnnn1-c1ccc(Cl)cc1`, the “hERG current change (%, negative = inhibition) at 10uM” value came out at -4.4%.

As for `CC(NC(=O)c1cnccn1)c1ccc(S(N)(=O)=O)cc1` (stereo not drawn), the “hERG current change (%, negative = inhibition) at 10uM” value is -2.33%.

On to `CCCCNC(=O)CSc1nc2cc3c(cc2c(=O)n1CCCC(=O)NCCc1ccc(OC)c(OC)c1)OCO3`, for which the “hERG current change (%, negative = inhibition) at 10uM” value is recorded as 1.71%.

Regarding `COc1cc(=O)n(C)c2ccccc12`, the “hERG current change (%, negative = inhibition) at 10uM” value is -4.88%.

With `COc1ccc(S(=O)(=O)CCC(=O)N2CCN(c3ccc(C(C)=O)cc3)CC2)cc1`, the “hERG current change (%, negative = inhibition) at 10uM” value stood at -45.9%.

Turning to `O=C(NCC1CCCO1)c1cccc(Oc2ccccc2)c1` (stereo not drawn), the “hERG current change (%, negative = inhibition) at 10uM” value is -37.5%.

For the compound `Cc1cc(C)cc(OCC(=O)O/N=C(\N)c2ccccn2)c1`, the “hERG current change (%, negative = inhibition) at 10uM” value is given as -6.54%.

Turning to `CCn1c(O)c(/C=N/NC(=O)c2ccccc2)c(=O)n(CC)c1=S`, the “hERG current change (%, negative = inhibition) at 10uM” value is 13.6%.

With `COc1ccc(Nc2cc(C(=O)NCCCN3CCN(C)CC3)c3ccccc3n2)cc1`, the “hERG current change (%, negative = inhibition) at 10uM” value came out at 2.72%.

On to `O=C(Cn1cccc1C(=O)c1ccccc1)NCCCc1ccccc1`, for which the “hERG current change (%, negative = inhibition) at 10uM” value is given as -8.33%.

Regarding `CC[C@@H](C)C(NC(=O)OC(C)(C)C)c1cn([C@@H](Cc2ccc(O)cc2)C(=O)N2CCN(C(=O)OC(C)(C)C)CC2)nn1` (stereo partly drawn), the “hERG current change (%, negative = inhibition) at 10uM” value is -70%.

On to `COc1ccc(-n2c(CN3CCOCC3)nc3ccccc3c2=O)c(OC)c1`, for which the “hERG current change (%, negative = inhibition) at 10uM” value was 22.9%.

With `Cc1csc2ncnc(N3CCN(C(=O)Nc4ccc(OC(F)(F)F)cc4)CC3)c12`, the “hERG current change (%, negative = inhibition) at 10uM” value is on record as -68%.

On to `COc1ccc(N2CCN(C(CNC(=O)C(C)(C)C)c3cccnc3)CC2)cc1` (stereo not drawn), for which the “hERG current change (%, negative = inhibition) at 10uM” value was -36.7%.

On to `COC(=O)CSc1[nH]c(=O)cc(C)c1C#N`, for which the “hERG current change (%, negative = inhibition) at 10uM” value is given as 19.9%.

As to `Cc1ccc2c(c1)N(C(=O)CCC(=O)NC1CCN(Cc3ccccc3)CC1)CC(C)O2` (stereo not drawn), the “hERG current change (%, negative = inhibition) at 10uM” value was -67.1%.

Take `Cc1ccc(Nc2ncc3c(n2)CC(C)CC3=O)c(C)c1` (stereo not drawn): the “hERG current change (%, negative = inhibition) at 10uM” value is listed as 0.876%.

With `Cc1cc(Cl)c(OCCCCN2CCOCC2)c(Br)c1`, the “hERG current change (%, negative = inhibition) at 10uM” value was -30.2%.

As to `CCCCN1C(=O)NC(=O)C2(Cc3c(nc4ccccn4c3=O)N3CCc4ccccc4C32)C1=O` (stereo not drawn), the “hERG current change (%, negative = inhibition) at 10uM” value was found to be -16.6%.

Turning to `Cc1cccc(NC(=O)c2ccc(S(=O)(=O)N3CCCCCC3)cc2)n1`, the “hERG current change (%, negative = inhibition) at 10uM” value is -4.07%.

Regarding `Cc1ccc(CN2CCNC(=O)C2CC(=O)NCC(F)(F)F)o1` (stereo not drawn), the “hERG current change (%, negative = inhibition) at 10uM” value came out at 14.1%.

For the compound `CCN(Cc1ccc(C#CCCO)cc1)CC1CCCN(CCc2cccc(OC)c2)C1` (stereo not drawn), the “hERG current change (%, negative = inhibition) at 10uM” value is -58.5%.

For `CCCCc1ccc(NC(=O)C(=O)NCCN2CCN(C(=O)c3ccc([N+](=O)[O-])cc3)CC2)cc1`, the “hERG current change (%, negative = inhibition) at 10uM” value is recorded as -22.4%.

On to `N#CCc1c(C#N)c(N)nc(N2CCCC(CO)C2)c1C#N` (stereo not drawn), for which the “hERG current change (%, negative = inhibition) at 10uM” value is on record as 1.82%.

For `Cn1cnnc1Sc1ccc(C(=O)NCCC23CC4CC(CC(C4)C2)C3)cc1[N+](=O)[O-]`, the “hERG current change (%, negative = inhibition) at 10uM” value is given as 12.9%.

For `Cc1n[nH]c(C)c1S(=O)(=O)N1CCCC(C(=O)N2CCN(c3ccc(Cl)cc3)CC2)C1` (stereo not drawn), the “hERG current change (%, negative = inhibition) at 10uM” value was -75.1%.

With `Cc1cc(C(=O)N/N=C/c2sc(N3CCOCC3)nc2-c2ccccc2)c(C)o1`, the “hERG current change (%, negative = inhibition) at 10uM” value was 8.26%.

As for `Cc1nn(Cc2ccc(C(=O)NC3CCCCC3)o2)c(C)c1Br`, the “hERG current change (%, negative = inhibition) at 10uM” value is -34.6%.
